Here are results for 8 sequences from publication PMC7862700, “An all-to-all approach to the identification of sequence-specific readers for epigenetic DNA modifications on cytosine”.

What all share (experiment): DAPPL (digital affinity profiling via proximity ligation, sequencing); 10 mM Tris-HCl pH 7.5, 50 mM NaCl, 1 mM DTT, 4% glycerol, room temperature, 30 min; GST-TFs on glutathione beads, 16-mer random dsDNA library, 0.1% formaldehyde crosslink after washing; high values mean tight binding
Conditions in all cases: protein: recombinant; tags: N-terminal GST; dsDNA, one strand shown

Test [1] has as its target T1, FEV (Homo sapiens, UniProt Q99581 1-238).
T1 sequence: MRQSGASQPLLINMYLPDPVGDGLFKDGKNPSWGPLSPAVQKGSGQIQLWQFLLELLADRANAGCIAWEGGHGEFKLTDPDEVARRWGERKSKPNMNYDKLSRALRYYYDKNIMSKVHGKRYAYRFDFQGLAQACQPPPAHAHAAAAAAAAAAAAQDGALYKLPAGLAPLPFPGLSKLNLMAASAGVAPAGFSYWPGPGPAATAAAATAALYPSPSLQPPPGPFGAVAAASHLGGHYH
A digest of the protocol:
(§1)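 Binding signal is given per hexamer as its read frequency for a factor divided by its frequency in the tag-only sample. GST-fused human transcription factors were expressed in yeast, captured on glutathione beads, barcoded with DNA and pooled with that sample, then incubated with 200 nmole of a 16-mer random double-stranded DNA library in Tris/NaCl/DTT/glycerol buffer for 30 min at room temperature. The pools were then washed, crosslinked, proximity-ligated, amplified by PCR and sequenced on an Illumina NextSeq500.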

The target in test [2] is ETV5 (Homo sapiens, UniProt P41161 1-510). In a few lines: as §1
The target in test [3] is T2, SPIC (Homo sapiens, UniProt Q8N5J4 1-248).
T2 sequence: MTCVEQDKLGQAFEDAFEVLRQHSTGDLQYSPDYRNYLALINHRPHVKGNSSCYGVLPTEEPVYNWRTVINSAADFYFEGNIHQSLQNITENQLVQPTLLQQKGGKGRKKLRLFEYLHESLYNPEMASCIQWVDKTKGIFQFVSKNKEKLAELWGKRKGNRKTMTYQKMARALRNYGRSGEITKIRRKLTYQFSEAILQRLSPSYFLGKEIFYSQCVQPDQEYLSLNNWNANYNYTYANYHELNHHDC
In a few lines:
as §1

In test [4] the target is ELF4 (Homo sapiens, UniProt Q99607 1-663). In a few lines: as §1
Test [5] concerns the target T3, ELK4 (Homo sapiens, UniProt P28324-2 1-405).
T3 sequence: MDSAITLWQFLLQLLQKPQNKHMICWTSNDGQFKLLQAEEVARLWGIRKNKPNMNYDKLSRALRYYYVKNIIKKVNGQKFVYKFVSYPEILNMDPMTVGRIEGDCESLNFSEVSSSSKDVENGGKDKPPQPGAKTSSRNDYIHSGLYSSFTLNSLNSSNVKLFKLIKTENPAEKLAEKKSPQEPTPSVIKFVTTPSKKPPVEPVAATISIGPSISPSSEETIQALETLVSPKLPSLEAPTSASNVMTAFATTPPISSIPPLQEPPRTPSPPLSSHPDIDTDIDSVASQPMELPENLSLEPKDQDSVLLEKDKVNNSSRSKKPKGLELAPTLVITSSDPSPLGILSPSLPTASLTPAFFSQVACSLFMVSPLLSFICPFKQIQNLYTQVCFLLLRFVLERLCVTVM
A digest of the protocol:
as §1

Test [6] addresses T4, ETV2 (Homo sapiens, UniProt O00321 1-342).
T4 sequence: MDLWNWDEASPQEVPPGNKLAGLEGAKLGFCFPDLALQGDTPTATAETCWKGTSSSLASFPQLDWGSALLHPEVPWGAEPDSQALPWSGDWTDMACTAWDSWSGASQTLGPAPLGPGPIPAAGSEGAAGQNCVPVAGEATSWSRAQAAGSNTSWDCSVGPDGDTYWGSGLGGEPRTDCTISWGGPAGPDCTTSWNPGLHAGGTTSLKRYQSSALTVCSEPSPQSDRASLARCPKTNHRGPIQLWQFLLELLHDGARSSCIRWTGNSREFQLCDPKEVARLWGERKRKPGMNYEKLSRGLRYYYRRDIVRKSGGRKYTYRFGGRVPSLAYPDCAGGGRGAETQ
A digest of the protocol:
as §1

The target of test [7] is T5, ELF3 (Homo sapiens, UniProt P78545 1-371).
T5 sequence: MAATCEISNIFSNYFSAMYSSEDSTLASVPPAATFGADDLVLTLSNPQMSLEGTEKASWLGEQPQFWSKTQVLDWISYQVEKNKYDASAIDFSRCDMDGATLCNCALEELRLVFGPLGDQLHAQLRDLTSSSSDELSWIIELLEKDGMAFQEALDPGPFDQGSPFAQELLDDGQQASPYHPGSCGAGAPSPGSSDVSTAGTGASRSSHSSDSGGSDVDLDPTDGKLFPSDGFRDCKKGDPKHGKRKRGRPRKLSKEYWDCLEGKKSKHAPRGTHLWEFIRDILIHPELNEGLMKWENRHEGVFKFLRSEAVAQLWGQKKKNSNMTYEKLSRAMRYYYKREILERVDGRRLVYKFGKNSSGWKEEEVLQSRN
A digest of the protocol: as §1

Test [8] has as its target ETV1 (Homo sapiens, UniProt P50549 1-477). In a few lines: as §1

Sequence of ETV5 (P41161 whole entry): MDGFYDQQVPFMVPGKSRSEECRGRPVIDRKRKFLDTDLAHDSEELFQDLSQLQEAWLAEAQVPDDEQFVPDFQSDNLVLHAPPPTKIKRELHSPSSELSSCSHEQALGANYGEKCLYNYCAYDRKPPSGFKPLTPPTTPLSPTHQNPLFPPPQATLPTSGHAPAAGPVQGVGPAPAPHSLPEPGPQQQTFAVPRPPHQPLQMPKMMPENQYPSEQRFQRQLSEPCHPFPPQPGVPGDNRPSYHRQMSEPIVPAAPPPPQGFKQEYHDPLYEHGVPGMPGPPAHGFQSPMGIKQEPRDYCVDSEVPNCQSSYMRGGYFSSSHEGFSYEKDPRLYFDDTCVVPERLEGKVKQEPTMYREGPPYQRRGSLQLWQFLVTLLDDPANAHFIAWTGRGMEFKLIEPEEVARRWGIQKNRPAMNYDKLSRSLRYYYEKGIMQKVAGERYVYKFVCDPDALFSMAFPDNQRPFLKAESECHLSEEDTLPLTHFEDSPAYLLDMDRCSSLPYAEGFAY
Sequence of ELF4 (Q99607 whole entry): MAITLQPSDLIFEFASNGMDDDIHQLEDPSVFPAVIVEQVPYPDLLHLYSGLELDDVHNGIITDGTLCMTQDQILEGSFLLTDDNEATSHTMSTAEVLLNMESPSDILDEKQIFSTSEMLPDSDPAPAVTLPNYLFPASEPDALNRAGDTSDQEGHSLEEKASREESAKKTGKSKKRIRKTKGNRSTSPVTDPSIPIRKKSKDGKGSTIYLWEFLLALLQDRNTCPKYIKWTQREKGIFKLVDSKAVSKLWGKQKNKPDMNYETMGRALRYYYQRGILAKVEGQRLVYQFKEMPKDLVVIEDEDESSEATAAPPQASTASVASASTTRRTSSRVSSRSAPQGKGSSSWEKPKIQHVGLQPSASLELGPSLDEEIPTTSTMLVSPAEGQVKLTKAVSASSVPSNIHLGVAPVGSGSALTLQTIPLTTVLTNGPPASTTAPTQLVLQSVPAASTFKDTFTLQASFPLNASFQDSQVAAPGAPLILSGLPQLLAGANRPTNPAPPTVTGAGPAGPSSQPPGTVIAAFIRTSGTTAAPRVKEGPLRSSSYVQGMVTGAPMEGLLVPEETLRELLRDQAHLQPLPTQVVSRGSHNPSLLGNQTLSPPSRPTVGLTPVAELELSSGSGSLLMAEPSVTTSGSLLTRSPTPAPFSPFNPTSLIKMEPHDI
Sequence of ETV1 (P50549 whole entry): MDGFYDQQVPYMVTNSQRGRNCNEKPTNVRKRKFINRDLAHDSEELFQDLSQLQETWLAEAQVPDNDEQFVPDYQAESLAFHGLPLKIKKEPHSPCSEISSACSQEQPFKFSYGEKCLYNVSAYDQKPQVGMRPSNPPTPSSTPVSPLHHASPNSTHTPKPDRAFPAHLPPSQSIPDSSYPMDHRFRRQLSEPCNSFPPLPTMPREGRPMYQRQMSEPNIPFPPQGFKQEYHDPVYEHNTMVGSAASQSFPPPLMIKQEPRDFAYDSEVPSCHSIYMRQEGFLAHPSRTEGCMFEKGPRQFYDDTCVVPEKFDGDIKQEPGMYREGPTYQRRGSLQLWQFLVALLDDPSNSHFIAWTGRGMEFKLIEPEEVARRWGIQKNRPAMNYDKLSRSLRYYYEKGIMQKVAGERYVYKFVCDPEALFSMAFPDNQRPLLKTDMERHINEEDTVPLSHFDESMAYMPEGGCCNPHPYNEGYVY

For TACAAC, the binding signal in test [1] was 1.17 fold enrichment (6-mer frequency, TF over GST control); in test [2], 1.13 fold enrichment (6-mer frequency, TF over GST control); in test [3] it was 1.22 fold enrichment (6-mer frequency, TF over GST control); in test [4] it was 1.11 fold enrichment (6-mer frequency, TF over GST control); in test [5], 1.07 fold enrichment (6-mer frequency, TF over GST control); in test [6] it was 1.09 fold enrichment (6-mer frequency, TF over GST control). The binding signal was 1.02 fold enrichment (6-mer frequency, TF over GST control) in test [7] and 1.13 fold enrichment (6-mer frequency, TF over GST control) in test [8].
Take GTCCAT: the binding signal in test [1] was 1.03 fold enrichment (6-mer frequency, TF over GST control); in test [2], 1.17 fold enrichment (6-mer frequency, TF over GST control); in test [3], 1.17 fold enrichment (6-mer frequency, TF over GST control); in test [4], 1.1 fold enrichment (6-mer frequency, TF over GST control); in test [5], 1.18 fold enrichment (6-mer frequency, TF over GST control); in test [6], 1.04 fold enrichment (6-mer frequency, TF over GST control). Further, the binding signal in test [7] is 1.11 fold enrichment (6-mer frequency, TF over GST control); in test [8] it was 1.18 fold enrichment (6-mer frequency, TF over GST control).
CACCCG: the binding signal is 1.16 fold enrichment (6-mer frequency, TF over GST control) in test [1]; 1.21 fold enrichment (6-mer frequency, TF over GST control) in test [2]; 1.17 fold enrichment (6-mer frequency, TF over GST control) in test [3]; 1.18 fold enrichment (6-mer frequency, TF over GST control) in test [4]; 1.29 fold enrichment (6-mer frequency, TF over GST control) in test [5]; 1.2 fold enrichment (6-mer frequency, TF over GST control) in test [6]. Moreover, the binding signal is 1.16 fold enrichment (6-mer frequency, TF over GST control) in test [7] and 1.14 fold enrichment (6-mer frequency, TF over GST control) in test [8].
In the case of CAACCC, the binding signal is 1.21 fold enrichment (6-mer frequency, TF over GST control) in test [1]; 1.23 fold enrichment (6-mer frequency, TF over GST control) in test [2]; 1.23 fold enrichment (6-mer frequency, TF over GST control) in test [3]; 1.34 fold enrichment (6-mer frequency, TF over GST control) in test [4]; 1.22 fold enrichment (6-mer frequency, TF over GST control) in test [5]; 1.17 fold enrichment (6-mer frequency, TF over GST control) in test [6]. Also, the binding signal is 1.34 fold enrichment (6-mer frequency, TF over GST control) in test [7] and 1.18 fold enrichment (6-mer frequency, TF over GST control) in test [8].
In the case of ACATTG, the binding signal in test [1] was 1.12 fold enrichment (6-mer frequency, TF over GST control); in test [2] it was 1.09 fold enrichment (6-mer frequency, TF over GST control); in test [3], 1.18 fold enrichment (6-mer frequency, TF over GST control); in test [4], 1.12 fold enrichment (6-mer frequency, TF over GST control); in test [5] it was 1.19 fold enrichment (6-mer frequency, TF over GST control); in test [6], 1.09 fold enrichment (6-mer frequency, TF over GST control). The binding signal in test [7] is 1.25 fold enrichment (6-mer frequency, TF over GST control); in test [8] it was 1.19 fold enrichment (6-mer frequency, TF over GST control).
For ACGCTG, the binding signal in test [1] is 1.09 fold enrichment (6-mer frequency, TF over GST control); in test [2], 1.08 fold enrichment (6-mer frequency, TF over GST control); in test [3] it was 1.15 fold enrichment (6-mer frequency, TF over GST control); in test [4], 1.17 fold enrichment (6-mer frequency, TF over GST control); in test [5], 1.21 fold enrichment (6-mer frequency, TF over GST control); in test [6], 1.05 fold enrichment (6-mer frequency, TF over GST control). Moreover, the binding signal was 1.05 fold enrichment (6-mer frequency, TF over GST control) in test [7] and 1.12 fold enrichment (6-mer frequency, TF over GST control) in test [8].
Regarding CCGGTA, the binding signal in test [1] was 1.81 fold enrichment (6-mer frequency, TF over GST control); in test [2], 1.59 fold enrichment (6-mer frequency, TF over GST control); in test [3] it was 1.69 fold enrichment (6-mer frequency, TF over GST control); in test [4] it was 1.45 fold enrichment (6-mer frequency, TF over GST control); in test [5], 1.41 fold enrichment (6-mer frequency, TF over GST control); in test [6] it was 1.52 fold enrichment (6-mer frequency, TF over GST control). The binding signal in test [7] is 1.6 fold enrichment (6-mer frequency, TF over GST control); in test [8], 1.59 fold enrichment (6-mer frequency, TF over GST control).
Take ACCTGA: the binding signal in test [1] was 1.13 fold enrichment (6-mer frequency, TF over GST control); in test [2] it was 1.07 fold enrichment (6-mer frequency, TF over GST control); in test [3], 1 fold enrichment (6-mer frequency, TF over GST control); in test [4], 1.15 fold enrichment (6-mer frequency, TF over GST control); in test [5], 1.14 fold enrichment (6-mer frequency, TF over GST control); in test [6], 1.02 fold enrichment (6-mer frequency, TF over GST control). Further, the binding signal was 1.14 fold enrichment (6-mer frequency, TF over GST control) in test [7] and 1.06 fold enrichment (6-mer frequency, TF over GST control) in test [8].
